Laboratory results taken from PubChem BioAssay (NCATS).
Inconclusive results are not listed. Calls of active or inactive are those of the source. Calls follow the shape of the dose curve; as a rule, active = well fitted inhibition curve with a large enough effect; inconclusive = small, poorly fitted or top-dose-only effect; inactive = flat fitted curve, though single readings scatter.

Experiments:
Assay in all cases: qHTS profiling for inhibitors of Plasmodium falciparum proliferation (AID 504749); also: nearly all actives have a fitted effect of over 60% in size
Conditions in all cases: P. falciparum in erythrocytes, SYBR Green DNA, 72 h; series mostly up to 12.8 µM
CP260 = tested on: CP260
Procedure, shortened: (§1)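 Three-day growth assay of blood-stage parasites in erythrocytes (0.3% parasitemia, 2.5% hematocrit) at 37 C, 5% CO2, quantified by SYBR Green DNA staining after overnight detergent lysis.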

CP262 = tested on: CP262
Procedure, shortened: as §1

CP265 = tested on: CP265
Procedure, shortened: as §1

CP266 = tested on: CP266
Procedure, shortened: as §1

CP268 = tested on: CP268
Procedure, shortened: as §1

CP269 = tested on: CP269
Procedure, shortened: as §1

CP286 = tested on: CP286
Procedure, shortened: as §1

CP291 = tested on: CP291
Procedure, shortened: as §1

CP297 = tested on: CP297
Procedure, shortened: as §1

CP305 = tested on: CP305
Procedure, shortened: as §1

CP315 = tested on: CP315
Procedure, shortened: as §1

CP325 = tested on: CP325
Procedure, shortened: as §1

CP329 = tested on: CP329
Procedure, shortened: as §1

CP335 = tested on: CP335
Procedure, shortened: as §1

DFO2036 = tested on: DFO2036
Procedure, shortened: as §1

DIV14 = tested on: DIV14
Procedure, shortened: as §1

DIV17 = tested on: DIV17
Procedure, shortened: as §1

DIV30 = tested on: DIV30
Procedure, shortened: as §1

Dd2 = tested on: Dd2
Procedure, shortened: as §1

ECU = tested on: ECU
Procedure, shortened: as §1

FAB9 = tested on: FAB9
Procedure, shortened: as §1

GB4 = tested on: GB4
Procedure, shortened: as §1

HB3 = tested on: HB3
Procedure, shortened: as §1

ICS = tested on: ICS
Procedure, shortened: as §1

JCK = tested on: JCK
Procedure, shortened: as §1

N140 = tested on: N140
Procedure, shortened: as §1

P93_24 = tested on: P93_24
Procedure, shortened: as §1

P94_40 = tested on: P94_40
Procedure, shortened: as §1

PAD = tested on: PAD
Procedure, shortened: as §1

PC15 = tested on: PC15
Procedure, shortened: as §1

PC26 = tested on: PC26
Procedure, shortened: as §1

PC49 = tested on: PC49
Procedure, shortened: as §1

SC27B = tested on: SC27B
Procedure, shortened: as §1

TAB109 = tested on: TAB109
Procedure, shortened: as §1

TAB113 = tested on: TAB113
Procedure, shortened: as §1

TAB165 = tested on: TAB165
Procedure, shortened: as §1

W2 = tested on: W2
Procedure, shortened: as §1

Measured: Potency

COc1ccc(OC)c([C@H](O)CNC(=O)CN)c1
inactive: all assays above
